Test results: PubChem BioAssay
Unmarked numbers belong to inactive results. The source made the active and inactive calls.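 The calls were made as follows: active = inhibition at or above 50% relative to wild type and mutant plate controls; inactive = inhibition below 50%.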

Test: loss of swimming-algae plug formation – whole organism, Chlamydomonas reinhardtii, WT vs cilia-less mutant, absorbance, 96-well, primary screen (AID 463189);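 also: 0% = wild type cc124 cells in DMSO and 100% = ciliumless bld1 mutant cells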
Details: Chlamydomonas reinhardtii gravitaxis, OD600 absorbance, 2 days; at 10 µM; stronger effect = higher value

| SMILES | inhibition |
| --- | --- |
| Clc1ccc(N2CCN(Cc3c[nH]c4ncccc34)CC2)cc1 | 5.9% |
| CC(C)C[C@H]1C(=O)N2CCC[C@H]2[C@]2(O)O[C@](NC(=O)[C@@H]3C=C4c5cccc6[nH]c(Br)c(c56)C[C@H]4N(C)C3)(C(C)C)C(=O)N12 | 9.22% |
| N[C@@H](Cc1c[nH]c2ccc(O)cc12)C(=O)O | 4.83% |
| COC(=O)Nc1nc2ccc(C(=O)c3cccs3)cc2[nH]1 | 11.2% |
| CC1(C)CCC=[N+]1[O-] | 0.394% |
| CCC(CO)Nc1nc(NCc2ccccc2)c2ncn(C(C)C)c2n1 (stereo unspecified) | -6.72% |
| CC(=O)C(C)=O | 6.21% |
| O=C1NCC2(CCN(CCc3ccccc3)CC2)O1 | -9.32% |
| CC(C)NC[C@H](O)COc1ccc(CC(N)=O)cc1 | -3.21% |
| Cc1cc(N)c2ccccc2[n+]1CCCCCCCCCCCCCC[n+]1c(C)cc(N)c2ccccc21 | 154% (active) |
| COc1cc(CC(=O)O)ccc1O | -2.57% |
| N=C(N)SCCc1cnc[nH]1 | 2% |
| C=CCc1ccccc1OCC(O)CN[C@]1(C)CCC[C@H](C(C)(C)NC(=O)CBr)C1 (stereo partly specified) | 16.4% |
| Nc1ccc(S(=O)(=O)Nc2ccnn2-c2ccccc2)cc1 | -0.772% |
| CC(N)(Cc1ccc(O)cc1)C(=O)O (stereo unspecified) | 1.6% |
| Cc1cccc(C)c1OCC(N)C(C)C (stereo unspecified) | 9.25% |
| C#CCN(C)CCCOc1ccc(Cl)cc1Cl | 24.1% |
| N[C@@H](Cc1c[nH]c2ccccc12)C(=O)O | 5.27% |
| NC(=O)c1cccc(N)c1 | 3.55% |
| NCC1OC(O[C@@H]2[C@H](O)C(OC3C(O)C(N)CC(N)C3OC3OC(CO)C(O)C(O)C3N)O[C@@H]2CO)C(N)C(O)C1O (stereo partly specified) | 4.9% |
| NNCCc1ccccc1 | 3.74% |
